# An excerpt weighted towards active compounds, which were near 3.5% of everything screened.
# CRE Fsk mod: Cell signaling CRE-BLA (Fsk stim); CHO CRE-bla reporter (cAMP response element driving beta-lactamase), forskolin EC10, beta-lactamase ratio; Potency, µM (top dose mostly 38.2 µM), for the others: at the highest dose activity change, negative = inhibition, usual class: activators; hit rate 2.5% among 71,000; AID 662, 2007; active means well fitted activation curve with a large enough effect in the signal ratio, with a control signal flat, not every such curve was filed as active; inconclusive means small, poorly fitted or top-dose-only effect, or effect the other way, or a change in a side signal; the % refers to the signal ratio; further: % of control where 0% means no effect
#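 Forskolin analogue NKH 477 at EC10 stimulated CRE-driven beta-lactamase in CHO cells alongside compound dilution series. Beta-lactamase was measured with CCF4, excitation 405 nm, emission ratio 460/530 nm.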
# Hsp90 Hop PPI: qHTS Assay for Disrupters of an Hsp90 Co-Chaperone Interaction | AlphaScreen TPR2A-His6 binding biotin-Hsp90 C-terminal peptide | Potency, µM (series often up to 57 µM), for inactives: at the highest dose activity change, negative = inhibition | hit rate 0.44% among 71,000; active means well fitted curve in either direction with a large enough effect; inconclusive means small, poorly fitted or top-dose-only effect, or another doubt; further: on the % scale 0 is the no-effect control and ±100 the full control effect
# TSHR ag: qHTS Assay for Agonists of the Thyroid Stimulating Hormone Receptor | Thyrotropin receptor (Homo sapiens), P16473 | HEK293-CNG-TSHR cells (CNG channel as cAMP sensor), membrane potential dye, cAMP | Potency, µM (titrated, usually from 57.1 µM), without a hit: top-dose activation, usual class: activators | hit rate 0.48% among 73,000; active means well fitted activation curve with a large enough effect in the main read-out, with a control signal flat, not every such curve was filed as active; inconclusive means small, poorly fitted or top-dose-only effect, or a change in a side signal; inactive means no such curve, though single readings can be large or run the other way; % of control where 0% means no effect;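 further: the control signal comes from parental cells without the receptor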
# Target sequence (P16473 whole entry, looked up): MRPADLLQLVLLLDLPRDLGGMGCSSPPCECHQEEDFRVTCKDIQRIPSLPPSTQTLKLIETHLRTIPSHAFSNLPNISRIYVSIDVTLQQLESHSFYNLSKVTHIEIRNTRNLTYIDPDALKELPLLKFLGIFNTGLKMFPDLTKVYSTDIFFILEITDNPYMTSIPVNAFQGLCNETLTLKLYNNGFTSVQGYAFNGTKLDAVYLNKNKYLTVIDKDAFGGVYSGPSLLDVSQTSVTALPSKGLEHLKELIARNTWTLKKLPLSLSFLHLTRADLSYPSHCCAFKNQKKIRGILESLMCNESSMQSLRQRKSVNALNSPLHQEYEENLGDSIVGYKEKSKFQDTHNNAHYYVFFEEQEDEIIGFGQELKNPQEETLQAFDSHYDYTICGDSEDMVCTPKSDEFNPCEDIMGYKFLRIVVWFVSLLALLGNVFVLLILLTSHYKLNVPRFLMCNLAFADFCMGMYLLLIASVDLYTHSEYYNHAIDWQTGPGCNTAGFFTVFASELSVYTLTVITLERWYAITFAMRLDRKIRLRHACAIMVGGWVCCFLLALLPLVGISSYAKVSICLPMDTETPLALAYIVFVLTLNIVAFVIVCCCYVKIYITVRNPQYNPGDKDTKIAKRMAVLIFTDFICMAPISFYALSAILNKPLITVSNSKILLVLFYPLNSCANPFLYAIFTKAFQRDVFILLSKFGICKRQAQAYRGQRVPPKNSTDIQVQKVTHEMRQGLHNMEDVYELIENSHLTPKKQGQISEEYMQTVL
#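 cAMP rise detected as CNG-channel membrane depolarization by fluorescent dye (emission 590 nm), 30 min after compound, following 60 min dye loading containing 100 uM RO 20-1724 at room temperature. Cells: TSHR/CNG HEK 293, with parental CNG HEK 293 as control.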
# HEK293 cAMP ctrl: qHTS Assay for Agonists of the Thyroid Stimulating Hormone Receptor: Activators of Intracellular cAMP Concentrations in Parental HEK 293 | parental HEK293 CNG cAMP sensor, membrane potential fluorescence | Potency, µM (titrated, usually from 57.1 µM), for the others: top-dose activation, actives largely listed as activators | hit rate 2.5% among 73,000 | AID 938, 2007; active means well fitted activation curve with a large enough effect; inconclusive means small, poorly fitted or top-dose-only effect; inactive means no such curve, though single readings can be large or run the other way; further: % of control where 0% means no effect; nearly all actives have a fitted effect of over 55% in size
#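 Parental HEK 293 cells stably expressing a cAMP-gated CNG channel were loaded with membrane potential dye containing 100 uM RO 20-1724 for 60 min. Compound added for 30 min; depolarization read as fluorescence intensity at 590 nm.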
# IkB signaling: IkB Signaling; hit rate 0.04% among 110,000; AID 445, 2006; Potency, µM (highest dose often 57.1 µM), inactives show top-dose IkBa stabilization activation; ABC-DLBCL IkBa-CBG/CBR dual luciferase ratio, 4 h; response scale: scaled: untreated 0%, proteasome inhibitor 100%; active means well fitted curve in the direction sought with a large enough effect in the signal ratio, not every such curve was filed as active; inconclusive means small, poorly fitted or top-dose-only effect, or a change in a side signal; the % refers to the signal ratio;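 further: the direction sought is a rising ratio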
#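 Curves were fitted separately to fusion (green), unfused (red) and ratio luminescence, then classed by r2, magnitude and activity. Cells: OCI-Ly3, 4 h compound plus doxycycline at 37C; 10 uM MG-132 defined full response.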
# Active calls of the source: *; ? = inconclusive; . = no result given; ! = not confirmed by another sample; [ ] = remark or other dose. Potency means the concentration at half of the fitted maximal effect.
SMILES,CRE Fsk mod,Hsp90 Hop PPI,TSHR ag,HEK293 cAMP ctrl,IkB signaling
Cc1cc(N2CCCC2)n2nc(C)nc2n1,12.6µM*,-5.4%,-1.1%,-5.9%,-4.3%
NC(=O)CSc1cn(CCNC(=O)c2cccs2)c2ccccc12,?,0.3%,31.6µM*,7.9%,1.2%
C=CCSc1nc2c(c(=O)[nH]c(=O)n2C)n1C/C=C(/C)Cl,?,2.5%,5.9%,22.3%,0.5%
O=C(c1cccc(F)c1)N1CCC2(CC1)CCN(c1ccncc1)CC2,14.2%,0.2%,?,3.98µM*,-0.8%[11.4 µM]
CCCNC(=O)OC[C@@H]1O[C@H](CCO/N=C\c2ccc(C(=O)N3[C@H](c4ccc(C)cc4)[C@@H](C)CC[C@H]3C(=O)OC)cc2)C=C[C@@H]1Oc1ccc(OC)cc1,.,.,-2.1%[11.4 µM],12.4%[11.4 µM],.
Cc1ccc(-c2noc(CCC(=O)NC3CCN(Cc4ccccc4)CC3)n2)cc1,?,-6.6%,?,?,-0.1%
COc1ccc(-c2nc3cnc(N4CCN(C)CC4)nc3n(Cc3cccs3)c2=O)cc1,?,-5.4%,19.8%,19.1%,-2.3%[11.4 µM]
c1ccc(-c2nnc3sc(-c4csc5c4CCCC5)nn23)cc1,?,-4.2%,?,25.1µM*,8.6%
CC(C)C(=O)Nc1ccccc1N1CCN(S(C)(=O)=O)CC1,10µM*,-15.9%,4.1%,0.1%,-3.1%
Cc1ccc(-n2nnnc2SCC(N)=O)c(C)c1,4.5%,-5.2%,19.7%,2.4%,-1.1%
O=c1oc2c3c(ccc2c2ccccc12)OCN(Cc1ccccc1Cl)C3,.,.,.,.,-0.2%
CCc1c(C)nc(SCC(=O)c2ccc(C)c(C)c2)[nH]c1=O,?,2.2%,?,25.1µM*,3.0%
COc1ccc(N(CC(=O)Nc2cc(OC)ccc2OC)S(=O)(=O)c2c(C)nn(C)c2C)cc1,5.01µM*,-10.6%,-5.7%,-1.0%,-0.1%
CCCN1C[C@@H](CSC)C[C@H]2c3cccc4[nH]cc(c34)C[C@@H]21,-14.7%,-10.0%,-19.6%,10.9%,-4.6%
CC[C@H](Cc1c(I)cc(I)c(N)c1I)C(=O)O,9.8%[17.1 µM],0.0%[26 µM],22.6%[25.6 µM],16.3%[25.6 µM],3.8%[25.6 µM]
CCOC(=O)N1CCN(C(=O)c2cccn3c(=O)c4sccc4nc23)CC1,?,8.8%,0.8%,6.3%,-0.5%
CCOC(=O)CC(=O)CSc1nc(C)nc2c1oc1ccccc12,10µM*,-7.8%,.,21.0%,0.4%
O=C(COC(=O)c1ccccc1NC(=O)c1ccco1)NCCC1=CCCCC1,?,-2.3%,?,25.1µM*,0.7%
OC[C@@H]1O[C@@H](n2cnc3c(NCc4ccco4)ncnc32)[C@H](O)[C@H]1O,?,-4.9%,19.4%,-0.5%,3.3%[11.4 µM]
CCCCCn1c(=NC(C)=O)c(C#N)cc2c(=O)n3ccccc3nc21,3.16µM*,3.7%,-13.3%,-15.0%,0.1%
C[C@@]12CCC(=O)C=C1CC[C@@H]1[C@@H]2[C@H](O)C[C@]2(C)[C@@H]1CC[C@]2(O)C(=O)CO,-2.3%[17.1 µM],-3.4%[26 µM],-34.2%[25.6 µM],-6.7%[25.6 µM],0.0794µM*!
CC1(C)Cc2c(c(-c3ccco3)nc3n[nH]c(N)c23)CO1,15.8µM*,-1.2%,1.3%,-0.4%,-3.3%
COc1cccc(C(=O)Nc2c(C(N)=O)oc3ccccc23)c1,5.01µM*,0.3%,?,?,7.7%
O=C(NCc1ccc2c(c1)OCO2)c1ccc(COc2cccc(Cl)c2)o1,?,11.6%,?,20µM*,?
COc1ccccc1C1C=C(c2ccc(C)cc2)Nc2nnnn21 (stereo not drawn),?,13.6%,?,25.1µM*,1.1%
SMILES,CRE Fsk mod,Hsp90 Hop PPI,TSHR ag,HEK293 cAMP ctrl,IkB signaling
O=C(NCCc1ccccc1)c1cnn2c(C(F)F)cc(C3CC3)nc12,?,5.6%,?,?,-3.3%
CCOc1ccc2nc(SCC#N)c(C#N)cc2c1,5.01µM*,15.2%,.,12.2%,-2.6%
COC(=O)c1ccc(C(NC(=O)OCc2ccccc2)/C(I)=C/[C@@H](C)C(=O)NCC2CC2)cc1 (stereo partly drawn),-18.4%,-2.5%,?,?,.
COc1ccc(Oc2ncc3nc(C)c(=O)n(CCc4ccccc4)c3n2)cc1,2.51µM*,-9.2%,?,?,-0.8%[11.4 µM]
CCOC(=O)c1c(C)[nH]c2ccc3c(c12)CN1CCc2cc(OC)ccc2[C@@H]1O3,7.9%,-18.0%,?,-58.5%,?
CCOc1cc(N2CCOCC2)c(OCC)cc1NC(=O)Cn1[nH]c(=O)c2ccccc2c1=O,0.1µM*,-0.2%,6.7%,6.7%,1.1%
N#Cc1cc2cc3c(cc2nc1SCC(=O)OC1CCCCC1)OCO3,2.7%,9.6%,?,15.8µM*,0.1%
Fc1ccccc1CSc1nnc(-c2cnccn2)n1Cc1ccco1,?,-5.5%,?,25.1µM*,0.1%
COC(=O)[C@@H]1CC[C@H](C)[C@@H](c2ccc(C)cc2)N1C(=O)c1ccc(/C=N\O[C@@H](C)c2cc(-c3c(C)cc(C)cc3C)no2)cc1,.,.,3.0%[11.4 µM],21.1%[11.4 µM],.
CCC(=O)N1CCN(c2ccccc2NC(=O)COc2cc(C)ccc2C(C)C)CC1,?,-3.9%,?,15.8µM*,?
CO/N=C\[C@@H](NS(=O)(=O)c1ccc(C)cc1)[C@H](C)/C=C\CC(=O)OC,.,.,.,4.8%[11.4 µM],.
Cc1cccc(-n2c(N)c(C(=O)NCCN3CCOCC3)c3nc4ccccc4nc32)c1,10µM*,?,22.9%,28.4%,0.1%
COc1cccc(OC)c1OCCNC[C@@H]1COc2ccccc2O1,?,-3.0%,?,31.6µM*,?
O=c1[nH]c(=O)n(Cc2ccccc2)c2nc(-c3ccco3)cc(C(F)(F)F)c12,2.51µM*,1.9%,?,?,1.1%
CC(C)c1cccc2nc3c(c(C(C)(C)C)c12)Cn1c-3cccc1=O,10µM*,16.6%,?,?,.
Cc1cc(-c2ccco2)n2c(nc3ccccc32)c1C#N,2.51µM*,6.1%,17.4%,40.4%,-3.5%
Cn1c(=O)c2c(nc(Cc3ccccc3)n2CC(=O)O)n(C)c1=O,-12.0%[7.6 µM],-2.6%[11 µM],-2.5%[11.4 µM],5.0%[11.4 µM],1.2%[11.4 µM]
CCSc1ncc(Cl)c(C(=O)N(Cc2ccc(C(C)(C)C)cc2)C2CCS(=O)(=O)C2)n1 (stereo not drawn),.,.,.,.,-1.2%
CCn1c(O)c(C2=NCCCC2)c2ccccc21,14.3%,-15.4%,-11.8%,-8.9%,-2.2%
C[C@@H]1CC[C@H]2C(=O)N3[C@@H](CC[C@@H](C)[C@@H]3c3ccc(Br)cc3)C(=O)N2[C@@H]1c1ccc(Br)cc1,.,.,-2.3%[11.4 µM],1.5%[11.4 µM],.
Cc1ccc(-c2nn3c(C)nnc3c3ccccc23)cc1S(=O)(=O)NCC(C)O (stereo not drawn),.,.,.,.,7.2%

# Screens from PubChem BioAssay.
